In the library only some 18% were active in any assay of this set; here they are far more common.
DT40 TDP1 no CPT = qHTS for Inhibitors of human tyrosyl-DNA phosphodiesterase 1 (TDP1): qHTS in cells in absence of CPT; DT40 Tdp1-/- hTDP1 cells, no CPT, ATP luminescence, 48 h; Potency, µM (top dose mostly 46.2 µM), for inactives: at the top dose activity change, negative = growth inhibition, hits mostly inhibitors; hit rate 15% among 420,000; AID 686978, 2013; note: nearly all actives have a fitted effect of over 55% in size
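No-CPT arm: Tdp1-/-;hTDP1 DT40 cells (400/well) plus compounds, incubated ≥48 hr at 37 °C. Readout CellTiter-Glo luminescence.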
PLK1 PBD block = PLK1 (human) polo-box domain binding inhibition | P53350 | Plk1 PBD binding of FITC phosphopeptide, fluorescence polarization | Potency, µM, for the others: max response, negative = inhibition, most hits filed as inhibitors | hit rate 2.8% among 360,000; note: series mostly up to about 57 µM; nearly all actives have a fitted effect of over 65% in size
TDP1 inh = inhibitors of human tyrosyl-DNA phosphodiesterase TDP1. Q9NUW8. recombinant TDP1, AlphaScreen DNA substrate cleavage. Potency, µM (doses to about 130 µM), for inactives: at the highest dose activity change, negative = inhibition, hits mostly inhibitors. hit rate 0.28% among 350,000. AID 485290; note: nearly all actives have a fitted effect of over 40% in size
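Steps: enzyme plus compound, 15 min RT; add biotin/phosphotyrosine-FITC oligonucleotide (15 nM final), react 5 min; add donor/acceptor beads (10 ug/ml final), 10 min; read AlphaScreen. Tdp1 at 1 nM final.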
DT40 TDP1 CPT = DT40-hTDP1 cell growth loss with CPT; Potency, µM (top dose mostly 46.2 µM), for the others: at the highest dose activity change, negative = growth inhibition, usual class: inhibitors; AID 686979; hit rate 12% among 420,000; chicken DT40 Tdp1-/-;hTDP1 cells + 20 nM CPT, ATP luminescence, 48 h; note: nearly all actives have a fitted effect of over 55% in size
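Chicken DT40 Tdp1-/- cells complemented with human TDP1, 400 cells/well, exposed to compounds plus 20 nM camptothecin for at least 48 h at 37 C; viability read as ATP content by CellTiter-Glo luminescence.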
VDR inh = inhibitors of human vitamin D receptor | P11473 | VDR-SRC2-3 peptide fluorescence polarization, 2 h | Potency, µM, for the others: max response, negative = inhibition, usual class: inhibitors | hit rate 0.93% among 400,000
Target sequence (P11473 whole entry, looked up): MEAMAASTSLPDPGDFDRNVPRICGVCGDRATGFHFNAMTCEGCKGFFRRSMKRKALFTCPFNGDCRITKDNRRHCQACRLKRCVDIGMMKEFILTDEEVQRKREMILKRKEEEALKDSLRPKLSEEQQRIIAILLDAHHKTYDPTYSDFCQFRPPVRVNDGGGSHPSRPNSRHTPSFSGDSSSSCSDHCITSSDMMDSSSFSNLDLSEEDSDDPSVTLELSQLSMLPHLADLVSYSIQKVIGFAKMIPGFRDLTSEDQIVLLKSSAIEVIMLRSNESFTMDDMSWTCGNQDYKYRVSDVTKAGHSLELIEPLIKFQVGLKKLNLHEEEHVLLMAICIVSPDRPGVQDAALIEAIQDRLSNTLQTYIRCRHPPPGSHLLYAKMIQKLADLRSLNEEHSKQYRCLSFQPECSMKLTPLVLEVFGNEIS
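The screen uses fluorescence polarization to detect compounds that interfere with recruitment of the SRC2-3 coactivator peptide to VDR; plates are read after 2 h at room temperature.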
KAT2A inh = blocks human GCN5L2 histone acetyltransferase; Q92830; GCN5L2 HAT assay, ThioGlo1 CoA-SH fluorescence; Potency, µM (series often up to 58.9 µM), for the others: at the highest dose activity change, negative = inhibition, usual class: inhibitors; hit rate 0.21% among 390,000
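GCN5L2 (20 nM) in 50mM HEPES pH 7.5, 0.1mM EDTA, 0.01% Tween-20 preincubated 15 min with compounds at room temperature. Reaction started with H3(1-25) 75uM, acetyl-CoA 70uM, ThioGlo1 50uM; CoA-thiol fluorescence (Ex340/Em540) read at 0 and 20 min.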
The depositor's hits bear a star; ! = not confirmed by another sample; [ ] = dose if it differs, or a comment. Calls come from the whole dose curve; as a rule, active = well fitted curve in the direction sought with a large enough effect; inconclusive = small, poorly fitted or top-dose-only effect, or another doubt; inactive = no such curve, though single readings can be large; an effect the other way counts as inactive or inconclusive. % is set by controls: 0 for no effect and ±100 for the full control effect; potency is the fitted concentration of half-maximal effect.

Cc1ccc(CNCC(O)(c2ccccc2)c2ccc(F)cc2)cc1 (stereo unspecified) was read as DT40 TDP1 no CPT 21µM*, PLK1 PBD block 5%, TDP1 inh -7%, DT40 TDP1 CPT inconclusive, VDR inh -11% and KAT2A inh -8%.
O=C(CCc1nc2ccccc2c(=O)[nH]1)NCc1cccc(Cl)c1 was read as DT40 TDP1 no CPT 23µM*, PLK1 PBD block -9%, TDP1 inh 1%, DT40 TDP1 CPT 21µM*, VDR inh 16% and KAT2A inh -6%.
For Cc1cc(C)cc(NC(=O)COC(=O)Cn2cnc3c2c(=O)n(C)c(=O)n3C)c1 the results were DT40 TDP1 no CPT 3%, PLK1 PBD block 0%, TDP1 inh 5%, DT40 TDP1 CPT -7%, VDR inh 5% and KAT2A inh 2%.
For CCCc1nc2ccc(C(=O)OC)cn2c1Cc1ccccc1C(F)(F)F the results were DT40 TDP1 no CPT 16µM*, PLK1 PBD block -10% and DT40 TDP1 CPT inconclusive.
Cc1ccc2c(c1)N(C(=O)N1CCC(C(=O)NCc3cccs3)CC1)CC(C)O2 (stereo unspecified) was read as DT40 TDP1 no CPT 18µM*, TDP1 inh 4%, DT40 TDP1 CPT inconclusive, VDR inh 3% and KAT2A inh -11%.
`C[C@H](CO)N1C[C@H](C)[C@@H](CN(C)S(=O)(=O)c2ccccc2)OCCCC[C@H](C)Oc2ccc(NC(=O)CCC(F)(F)F)cc2C1=O` gave DT40 TDP1 no CPT inconclusive, PLK1 PBD block -7% and DT40 TDP1 CPT inconclusive.
Screening COc1cc(/C=C2\SC(=S)N(CCC(=O)NC3CCCC3)C2=O)cc(OC)c1OC returned DT40 TDP1 no CPT inconclusive, PLK1 PBD block 4%, TDP1 inh 3%[0.0935 µM], DT40 TDP1 CPT inconclusive, VDR inh inconclusive and KAT2A inh 1%.
`O=C1/C(=C/c2ccc(N3CCCC3)cc2)NC(=S)N1C1CC1` gave DT40 TDP1 no CPT 16µM*, PLK1 PBD block 54%, TDP1 inh 7%, DT40 TDP1 CPT 16µM*, VDR inh 3% and KAT2A inh -4%.
For O=C(Nc1ccccc1-c1ccccc1)c1ccccc1Br the results were DT40 TDP1 no CPT -2%, PLK1 PBD block 2%, DT40 TDP1 CPT -18%, VDR inh 12% and KAT2A inh -3%.
For Cc1cc(CNC(=O)COc2ccccc2F)c2ccccc2n1 the results were DT40 TDP1 no CPT inconclusive, PLK1 PBD block -3%, TDP1 inh 8%, DT40 TDP1 CPT 15µM*, VDR inh 1% and KAT2A inh -3%.
`CCCCc1c(C)nc(Nc2ccc(OC)cc2)[nH]c1=O` gave DT40 TDP1 no CPT 13µM*, PLK1 PBD block -9%, TDP1 inh 6%, DT40 TDP1 CPT inconclusive, VDR inh -16% and KAT2A inh 4%.
`Cc1oc(-c2ccccc2NC(=O)c2cccnc2)nc1CNC(=O)c1ccc(N(C)C)cc1` gave DT40 TDP1 no CPT -16% and DT40 TDP1 CPT 1%.
Screening Cc1ccccc1Nc1c(-c2cccnc2)nc2ccccn12 returned DT40 TDP1 no CPT inconclusive, PLK1 PBD block -7%, TDP1 inh 4%, DT40 TDP1 CPT 21µM*, VDR inh 8% and KAT2A inh -1%.
COc1cc2[nH]c(=S)nc(NCCc3ccc(C)cc3)c2cc1OC was read as DT40 TDP1 no CPT inconclusive, PLK1 PBD block 30µM*, TDP1 inh 1%, DT40 TDP1 CPT inconclusive, VDR inh -7% and KAT2A inh 4%.
`CCOC(=O)N1CCN(c2ccc(C(=O)c3cccc(F)c3)cc2)CC1` gave DT40 TDP1 no CPT 21µM*, PLK1 PBD block 3%, TDP1 inh -4%, DT40 TDP1 CPT 13µM*, VDR inh -6% and KAT2A inh -2%[0.501 µM].
For O=C(Cn1c(SCCOc2ccc(Cl)cc2)nc2ccccc21)N1CCCCC1 the results were DT40 TDP1 no CPT inconclusive, TDP1 inh 6%, DT40 TDP1 CPT inconclusive, VDR inh 5% and KAT2A inh -2%.
CCOC(=O)C1CCCN(C(=O)c2cc3c(Cl)nc4ccccc4c3s2)C1 (stereo unspecified) was read as DT40 TDP1 no CPT 18µM*, TDP1 inh 0%, DT40 TDP1 CPT inconclusive, VDR inh -19% and KAT2A inh -8%.
`O=C(COC(=O)Cn1nnc2ccccc21)Nc1ccccc1Br` gave DT40 TDP1 no CPT inconclusive, PLK1 PBD block 30µM*, TDP1 inh 4%, DT40 TDP1 CPT inconclusive, VDR inh inconclusive and KAT2A inh -2%.
COc1cc(/C=N/Nc2nc3ccccc3s2)cc([N+](=O)[O-])c1O was read as DT40 TDP1 no CPT inconclusive, PLK1 PBD block -29%, TDP1 inh inconclusive, DT40 TDP1 CPT inconclusive, VDR inh -11% and KAT2A inh -21%.
For COc1ccc(C(=O)CSc2nc(C)cc(C)c2C(=O)Nc2ccccc2C)cc1 the results were DT40 TDP1 no CPT 15µM*, TDP1 inh 1%, DT40 TDP1 CPT inconclusive, VDR inh 7% and KAT2A inh -11%.
For COc1cc(Br)cc(C(=O)N2CCc3ccccc32)c1OC the results were DT40 TDP1 no CPT inconclusive, PLK1 PBD block 4% and DT40 TDP1 CPT -6%.
`O=C1c2[nH]nc(-c3ccccc3O)c2C(c2ccccc2F)N1Cc1ccncc1` (stereo unspecified) gave DT40 TDP1 no CPT inconclusive, TDP1 inh -2%, DT40 TDP1 CPT inconclusive, VDR inh 2% and KAT2A inh -9%.
Cc1ccc(-n2c(SCC(N)=O)nc3c(oc4ccccc43)c2=O)cc1 was read as DT40 TDP1 no CPT 18µM*, PLK1 PBD block -16%, TDP1 inh 6%, DT40 TDP1 CPT inconclusive, VDR inh -15% and KAT2A inh 25%.
